Experiment [1] can be described thus: qHTS assay to identify small molecule antagonists of the estrogen receptor alpha (ER-alpha) signaling pathway using the BG1 cell line in the presence of 0.1 nM 17-beta-estradiol - cell viability counter screen (AID 1259241). Further: nearly all actives have a fitted effect of over 40% in size. Put shortly:
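CellTiter-Fluor read (30 min, 37C) on ER-alpha/ERE-luc VM7Luc4E2 cells; 22 hr compound treatment; agonist 0.1 nM E2 final; same-well multiplex.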
(Quantitative high-throughput screening tests each substance at several concentrations.)

The nature of experiment [2]: qHTS assay to identify small molecule antagonists of the androgen receptor (AR) signaling pathway using the MDA cell line in the presence of 0.5 nM R1881 - cell viability counter screen (AID 1259242). Further: nearly all actives have a fitted effect of over 45% in size. Further: potency means the concentration at half of the fitted maximal effect. The method, boiled down:
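Fluorescence from CellTiter-Fluor, which reports protease activity of live cells, was read 30 min after reagent addition to MDA-kb2 cells that had been incubated 16 hr with compound and 0.5 nM R1881.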

The target in experiment [3] is Estrogen receptor (Homo sapiens) (UniProt P03372). Briefly: qHTS assay to identify small molecule antagonists of the estrogen receptor alpha (ER-alpha) signaling pathway using the BG1 cell line in the presence of 0.1 nM 17-beta-estradiol (AID 1259244). Further: nearly all actives have a fitted effect of over 50% in size. Further: potency means the concentration at half of the fitted maximal effect. Put shortly: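 Quantitative high-throughput screen in VM7Luc4E2 cells: compound plus 0.1 nM E2 (final), 22 h, 37C, 5% CO2; ONE-Glo added, 30 min room temperature, luminescence measured.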
Sequence of Estrogen receptor (Homo sapiens) (P03372 whole entry, looked up): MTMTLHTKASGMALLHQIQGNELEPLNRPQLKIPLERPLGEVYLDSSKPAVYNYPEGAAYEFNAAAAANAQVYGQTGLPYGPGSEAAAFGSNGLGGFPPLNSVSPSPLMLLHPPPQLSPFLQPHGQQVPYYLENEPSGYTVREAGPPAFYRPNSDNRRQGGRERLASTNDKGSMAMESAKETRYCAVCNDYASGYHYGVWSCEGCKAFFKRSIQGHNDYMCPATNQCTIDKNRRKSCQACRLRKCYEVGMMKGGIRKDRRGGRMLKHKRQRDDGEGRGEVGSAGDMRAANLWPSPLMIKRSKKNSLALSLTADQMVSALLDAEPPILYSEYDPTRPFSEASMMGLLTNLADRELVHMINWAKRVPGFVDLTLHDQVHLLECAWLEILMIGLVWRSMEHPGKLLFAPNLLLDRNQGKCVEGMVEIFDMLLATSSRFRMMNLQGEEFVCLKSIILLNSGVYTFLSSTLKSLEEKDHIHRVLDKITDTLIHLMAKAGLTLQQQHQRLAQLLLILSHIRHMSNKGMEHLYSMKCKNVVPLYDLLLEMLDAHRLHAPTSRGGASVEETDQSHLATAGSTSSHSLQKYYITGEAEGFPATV

The nature of experiment [4]: qHTS assay to identify small molecule phospholipidosis (PLD) inducers (AID 1259344; active means well fitted curve in the direction sought with a large enough effect; an effect the other way counts as inactive or inconclusive). The method, boiled down: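 Quantitative HTS in HepG2: compound plus LipidTOX Red dye for 24 h, paraformaldehyde fixation with Hoechst 33342, widefield high-content imaging; amiodarone as positive and DMSO as negative control.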
Experiment [5] is described as follows: qHTS assay to identify small molecule HDAC inhibitors (AID 1259364). Further: top concentration of the series differs between compounds; nearly all actives have a fitted effect of over 45% in size. Put shortly:
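Endogenous HDAC class I/II activity was measured in wild-type HCT-116 cells by HDAC-Glo luminescence after 2 h compound treatment.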

Experiment [6] in a line: qHTS assay to identify small molecule HDAC inhibitors - cell viability counter screen (AID 1259365). Further: series mostly up to about 92 µM; nearly all actives have a fitted effect of over 50% in size. Put shortly:
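To flag cytotoxic hits, 1,500 wild-type HCT-116 cells per well, plated the day before, receive test compounds for 2hr at 37 C before CellTiter-Glo reagent and a luminescence read.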

Experiment [7] in a line: qHTS assay to identify small molecule agonists of the sonic hedgehog signaling (Shh) pathway - cell viability counter screen (AID 1259366). Further: nearly all actives have a fitted effect of over 50% in size. Further: potency means the concentration at half of the fitted maximal effect. The method, boiled down: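 Fluorescence from CellTiter-Fluor reports live cells in this counter screen. NIH/3T3-derived Gli1-Luc reporter cells receive test compounds for 24hr at 37C; reagent goes in at 23hr.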
Experiment [8] in a line: qHTS assay to identify small molecule agonists of the sonic hedgehog signaling (Shh) pathway (AID 1259368; calls by dose curve;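 further: NIH/3T3-derived 3T3Gli1-Luc cells carrying a stable Gli1-driven firefly luciferase reporter; series mostly up to about 92 µM; nearly all actives have a fitted effect of over 15% in size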). Put shortly:
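Luminescent signal was taken as a measure of Gli1-controlled luciferase expression in stably transfected NIH/3T3-derived cells that had been treated for 24 hr with compounds delivered in DMSO.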

The nature of experiment [9]: qHTS assay to identify small molecule antagonists of the sonic hedgehog signaling (Shh) pathway - cell viability counter screen (AID 1259367). Further: nearly all actives have a fitted effect of over 55% in size. Further: potency means the concentration at half of the fitted maximal effect. Put shortly: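 Seed 3T3 Gli1-Luc cells at 2,000 per well; incubate 4 hr; add compound in DMSO, then conditioned medium; incubate at 37C with 5% CO2; add CellTiter-Fluor after 23 hr; read fluorescence 1 hr later.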

Each structure is given as a SMILES string. Values without a mark were called inactive. Results filed as inconclusive are left out. Activity calls are given as the source filed them. Unless noted, the call rests on the fitted dose curve; in most records, active means well fitted curve in the direction sought with a large enough effect in the repeat runs; inconclusive means weak or mixed curves; inactive means no such curve, though single readings can be large; an effect the other way counts as inactive or inconclusive.
On the % scale 0 is the no-effect control and ±100 the full control effect.

Turning to `C=Cc1ccc(S(=O)(=O)O)cc1`, the Potency result in experiment [1], in experiment [2], in experiment [3], in [4], in experiment [5] and in experiment [6] was “inactive” in each case. The Potency entry in [7] and in experiment [8] was “inactive” each time.
As for `CN1CC(=O)N2[C@H](c3ccc4c(c3)OCO4)c3[nH]c4ccccc4c3C[C@@H]2C1=O`, the Potency entry in experiment [1], in experiment [2], in experiment [3], in [4], in experiment [6] and in experiment [7] was “inactive” throughout. Further, the Potency result in [9] and in experiment [8] was “inactive” in each case.
Regarding `CCOC(C)=O`, the Potency entry in experiment [1], in [2], in experiment [3], in experiment [4], in [6] and in experiment [7] was “inactive” in each case. The Potency entry in experiment [9] and in [8] was “inactive” in each case.
`O=C(OCC(O)CO)c1ccccc1Nc1ccnc2cc(Cl)ccc12` (stereo unspecified): the Potency entry in experiment [1], in experiment [2], in experiment [3], in experiment [4], in [6] and in experiment [8] was “inactive” in each case. For the same compound, the Potency in experiment [7] and in experiment [9] was 29.8 µM (active) each time.
Take `O=C(O)CCc1nc(-c2ccccc2)c(-c2ccccc2)o1`: the Potency entry in [1], in experiment [2], in experiment [3], in [4], in experiment [5] and in experiment [6] was “inactive” each time. The Potency result in [7], in experiment [9] and in experiment [8] was “inactive” throughout.
With `Cc1cccc(N(C)C(=S)Oc2ccc3c(c2)CCC3)c1`, the Potency entry in experiment [1], in experiment [2], in experiment [3], in experiment [5], in [6] and in experiment [7] was “inactive” throughout. In addition, the Potency result in experiment [9] and in [8] was “inactive” each time. In addition, the PLD induction in [4] is -4.02% [at 7.66 µM].
Consider `Nc1cccc2c1CN(C1CCC(=O)NC1=O)C2=O` (stereo unspecified), for which the Potency result in experiment [1], in experiment [2], in experiment [3], in [4], in experiment [5] and in experiment [6] was “inactive” in each case. Further, the Potency entry in experiment [7], in [9] and in experiment [8] was “inactive” throughout.
In the case of `O=C=Nc1ccc(Cl)c(Cl)c1`, the Potency entry in experiment [1], in [2], in experiment [3], in [5], in [6] and in experiment [7] was “inactive” each time. Also, the Potency entry in experiment [9] and in experiment [8] was “inactive” throughout.
Take `O=C(O)CCC(=O)C(=O)O`: the Potency entry in experiment [1], in experiment [2], in experiment [3], in experiment [4], in [5] and in [6] was “inactive” throughout. The Potency result in [7], in experiment [9] and in experiment [8] was “inactive” throughout.
With `O=c1[nH]ncc2ccccc12`, the Potency result in [1], in [2], in experiment [3], in [5], in [6] and in experiment [7] was “inactive” in each case. Also, the Potency entry in experiment [9] and in [8] was “inactive” each time.
On to `Clc1ccc(Nc2nnc(Cc3ccncc3)c3ccccc23)cc1`, for which the Potency entry in [1], in experiment [2], in [4], in experiment [6] and in [8] was “inactive” in each case. Besides, in [3], the Potency was 29.8 µM (active).
As to `CC(C)Nc1cccnc1N1CCN(C(=O)c2cc3cc(NS(C)(=O)=O)ccc3[nH]2)CC1`, the Potency entry in experiment [1], in experiment [2], in experiment [3], in [4], in experiment [5] and in [6] was “inactive” throughout. For the same compound, the Potency result in experiment [7], in experiment [9] and in [8] was “inactive” each time.
Turning to `CN(C)CCN1C(=O)c2ccccc2N(C)c2ccccc21`, the Potency entry in experiment [1], in [2], in experiment [3], in experiment [4], in [5] and in experiment [6] was “inactive” throughout. Further, the Potency result in experiment [7], in experiment [9] and in experiment [8] was “inactive” in each case.
As to `CCOc1ccccc1O[C@H](c1ccccc1)[C@H]1CNCCO1`, the Potency entry in experiment [1], in [2], in experiment [3], in experiment [4], in experiment [5] and in experiment [6] was “inactive” each time. In addition, the Potency entry in experiment [8] is “inactive”.
On to `CC1(C)[C@H](C(=O)O)N2C(=O)C[C@H]2S1(=O)=O`, for which the Potency entry in [1], in experiment [2], in experiment [3], in experiment [5], in [6] and in experiment [7] was “inactive” in each case. The Potency result in [9] and in experiment [8] was “inactive” each time. In experiment [4], the PLD induction is 7.08% [at 7.66 µM].
Take `Cc1ccc(Cl)c(Nc2ccccc2C(=O)O)c1Cl`: the Potency result in experiment [1], in [2], in experiment [3], in experiment [4], in experiment [5] and in experiment [6] was “inactive” in each case. The Potency result in experiment [7], in experiment [9] and in [8] was “inactive” throughout.
Regarding `COc1cc(C(=O)NCCCCCC(=O)O)cc(OC)c1OC`, the Potency result in [1], in experiment [2], in experiment [3], in experiment [4], in experiment [5] and in experiment [6] was “inactive” in each case. Further, the Potency result in [7], in experiment [9] and in experiment [8] was “inactive” each time.
For the compound `C/C=C\C/C=C/CCCCCCCCOC(C)=O`, the Potency entry in experiment [1], in [2], in experiment [3], in experiment [5], in experiment [6] and in experiment [7] was “inactive” throughout. The Potency result in experiment [9] and in experiment [8] was “inactive” throughout.
As to `CC(C)=CCC/C(C)=C/CC/C(C)=C/CCC(=O)OC/C=C(\C)CCC=C(C)C`, the Potency entry in experiment [1], in experiment [2], in [3], in experiment [5], in [6] and in [7] was “inactive” in each case. Further, the Potency entry in experiment [9] and in experiment [8] was “inactive” in each case. The PLD induction in [4] was -0.0635% [at 1.53 µM].
Turning to `CC(=O)N/N=C/c1ccc([N+](=O)[O-])o1`, the Potency entry in [1], in [2], in [3], in experiment [4], in [5] and in experiment [6] was “inactive” in each case. Besides, the Potency result in experiment [9] and in experiment [8] was “inactive” each time.
As to `CCOC(=O)c1ccc(OCCN2C[C@H](O)[C@@H](O)[C@H](O)[C@H]2CO)cc1`, the Potency entry in experiment [1], in experiment [2], in [3], in experiment [4], in experiment [5] and in experiment [6] was “inactive” in each case. In addition, the Potency result in experiment [7], in experiment [9] and in experiment [8] was “inactive” each time.
`CCC1(CO)COCOC1`: the Potency entry in [1], in experiment [2], in experiment [3], in [5], in experiment [6] and in experiment [7] was “inactive” each time. Besides, the Potency result in [9] and in [8] was “inactive” each time.
As for `CC[N+](CC)(CCNC(=O)C(=O)NCC[N+](CC)(CC)Cc1ccccc1Cl)Cc1ccccc1Cl`, the Potency result in experiment [1], in experiment [2], in [3], in experiment [4], in experiment [5] and in experiment [6] was “inactive” throughout. Moreover, the Potency result in experiment [7], in [9] and in [8] was “inactive” throughout.
Take `CC(C)C[C@H](NC(=O)[C@H](CCc1ccccc1)NC(=O)CN1CCOCC1)C(=O)N[C@@H](Cc1ccccc1)C(=O)N[C@@H](CC(C)C)C(=O)[C@@]1(C)CO1`: the Potency entry in [1], in experiment [4], in experiment [5], in experiment [6], in experiment [7] and in experiment [9] was “inactive” throughout. Moreover, the Potency entry in [8] was “inactive”. The Potency in [2] is 16.8 µM (active); in experiment [3], 0.168 µM (active).
Consider `C[C@]1(Cn2ccnn2)[C@H](C(=O)O)N2C(=O)C[C@H]2S1(=O)=O`, for which the Potency entry in [1], in experiment [2], in experiment [3], in experiment [4], in [5] and in experiment [6] was “inactive” in each case. In addition, the Potency entry in experiment [7], in [9] and in [8] was “inactive” in each case.

The values above are taken from PubChem BioAssay (Tox21).
